Among the data in PubChem BioAssay are inhibition values, retold here.

Broadly, the inhibition is the relative decrease from the control value, in per cent.

The structures appear in SMILES notation. A number with no mark means an inactive call. Calls of active or inactive are those of the source.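 The calls were made as follows: active = inhibition at or above 50% relative to wild type and mutant plate controls; inactive = inhibition below 50%.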

The nature of the test: inhibitors of Chlamydomonas gravitaxis, primary screen, whole organism, Chlamydomonas reinhardtii, WT vs cilia-less mutant, absorbance, 96-well (AID 463189).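 Also: 0% = wild type cc124 cells in DMSO and 100% = ciliumless bld1 mutant cells.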 As to conditions: OD600 absorbance, 2 days, at 10 µM, hits give high values.
`O=c1[nH]c2cc(Cl)c(Cl)cc2[nH]c1=O`: the inhibition is 5.88%. The result for `CSC(=N)N` reads 7.24%; that for `N[C@@H](Cc1cnc[nH]1)C(=O)O`, -1.75%. The result for `CC(C)(Sc1ccc(CCN(CCCCC2CCCCC2)C(=O)NC2CCCCC2)cc1)C(=O)O` reads -0.647%; that for `CC(C)=CCC/C(C)=C/CC/C(C)=C/CSc1ccccc1C(=O)O`, -8.73%. Take `N#Cc1cc2nc(O)c(O)nc2cc1[N+](=O)[O-]`: the inhibition was 1.78%.

In the case of `O=C1O/C(=C/Br)CCC1c1cccc2ccccc12` (stereo not given), the inhibition was -0.58%. The result for `CN(C)CCC(c1ccc(Cl)cc1)c1ccccn1` (stereo not given) reads 9.56%; that for `OCc1cc(C(O)CNCCCCCCOCCCCc2ccccc2)ccc1O` (stereo not given), 6.68%. Consider `C/C(=C\c1ccc(C(=O)O)cc1)c1ccc2c(c1)C(C)(C)CCC2(C)C`, for which the inhibition was 9.5%.

Consider `C[C@@](Cc1ccc(O)c(O)c1)(NN)C(=O)O`, for which the inhibition is -8.89%. As for `CCCN(CC1CC1)c1nc(C)nc(Nc2c(Cl)cc(Cl)cc2Cl)c1Cl`, the inhibition was 3.71%. Regarding `Nn1nnc2ccccc21`, the inhibition is 1.8%. For `CC(C)Cc1ccc([C@H](C)C(=O)O)cc1`, the inhibition is 8.1%. The result for `Nc1nc(Cl)nc2c1ncn2[C@@H]1O[C@H](COP(=O)(O)OP(=O)(O)OP(=O)(O)O)[C@H](O)C1O` (stereo not given in full) reads 0.076%; that for `NOCC(=O)O`, -13.3%.

For `CNC(=O)[C@H]1O[C@@H](n2cnc3c(N)ncnc32)C(O)[C@H]1O` (stereo not given in full), the inhibition was 1.69%. The result for `Oc1ccccc1O` reads -5%. The result for `CCNC(=O)N1CCN(CCCC(c2ccc(F)cc2)c2ccc(F)cc2)CC1` reads 133% (active); that for `CN1C(=O)CC[C@H]1c1cccnc1`, 4.07%. The result for `COCc1nc2c([nH]1)c(=O)n(C)c(=O)n2CC(C)C` reads 1.31%; that for `CCCn1c(=O)c2c(ncn2C)n(CCC)c1=O`, 6.81%. For the compound `CC(=O)O[C@H]1C(=O)[C@@]2(C)C([C@H](OC(=O)c3ccccc3)[C@]3(O)C[C@H](OC(=O)[C@H](O)[C@@H](NC(=O)c4ccccc4)c4ccccc4)C(C)=C1C3(C)C)[C@]1(OC(C)=O)CO[C@@H]1C[C@@H]2O` (stereo not given in full), the inhibition was 8.47%. The result for `CCN1CCC[C@H]1CNC(=O)c1c(O)c(Cl)cc(Cl)c1OC` reads 0.286%. `CNC[C@H](O)c1ccc(O)c(O)c1`: the inhibition is 1.9%. With `O=C(O)c1cc(=O)c2c(Cl)cc(Cl)cc2[nH]1`, the inhibition was 2.38%. The result for `CC(C(O)c1ccc(O)cc1)N1CCC(Cc2ccccc2)CC1` (stereo not given) reads 1.86%; that for `CCCCCC(O)CCCC(=O)O` (stereo not given), -1.48%; that for `CC(=O)N1CCN(c2ccc(OC[C@H]3CO[C@](Cn4ccnc4)(c4ccc(Cl)cc4Cl)O3)cc2)CC1`, 74.8% (active). The result for `O=c1[nH]cc(F)c(=O)[nH]1` reads 2.19%; that for `CC1C(=O)N(C)C(=O)c2nc[nH]c21` (stereo not given), 7.36%; that for `CC(C)C[C@H](NC(=O)[C@H](O)[C@H](N)Cc1ccccc1)C(=O)O`, -10.7%. The result for `OC[C@H]1O[C@@H](n2cnc3c(N[C@H]4CC5CCC4C5)ncnc32)[C@H](O)[C@@H]1O` (stereo not given in full) reads 2.84%; that for `C=C/C(C)=C/[C@@]1(C)SC(=O)C(C)=C1O`, 5.01%; that for `CCCc1c(-c2ccc(O)cc2)nn(-c2ccc(O)cc2)c1-c1ccc(O)cc1`, 6.07%. As for `NC1CCN(c2cccc(Cl)n2)CC1`, the inhibition is -3.28%.

Turning to `COc1cc2nc(N3CCN(C(=O)OCc4ccccc4)C(C(=O)NC(C)(C)C)C3)nc(N)c2cc1OC` (stereo not given), the inhibition is -7.21%. The result for `Cc1ccc(/C(=C\CN2CCCC2)c2ccccn2)cc1` reads 11.6%; that for `NC(N)=NC(N)=Nc1cccc(Cl)c1`, 4.09%; that for `Cn1cnc2c(NCc3ccccc3)nc(NCCO)nc21`, 5.79%.
